Laboratory results as given in PubChem BioAssay AID1159580 (chemical genetic matrix, 2015).
About 2,000 (36%) of roughly 5,500 compounds were called active. About 18% were inconclusive and are not listed. No stated cut-off is given here; in the data, active means normalized growth mostly below about 0.91 (no sharp cut-off); inconclusive means no clear call, values can overlap the other calls; inactive means mostly above about 0.92. Some of the results follow.

Experiment: chemical genetic growth profiling, strain panel (AID 1159580);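 further: tested at 20 µM; growth read once vehicle control cultures reached saturation at 30 °C; 1 = growth at the plate median or of vehicle wells; lower values mean less growth of the strain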
Conditions: growth OD

Measured: normalized growth

Nc1c2c(nc3ccccc13)CCCC2O (stereo not drawn)
inactive: S. cerevisiae deletion strains, locus YJR066W, strain TOR1, hits give low values 0.916 | S. cerevisiae deletion strains, locus YJR075W, strain HOC1, hits give low values 0.987 | S. cerevisiae deletion strains, locus YKL009W, strain mrt4, hits give low values 0.976 | S. cerevisiae deletion strains, locus YKL068W, hits give low values 0.987 | S. cerevisiae deletion strains, locus YKL085W, strain MDH1 (second series), hits give low values 0.991 | S. cerevisiae deletion strains, locus YKL085W, strain MDH1, hits give low values 0.991 | S. cerevisiae deletion strains, locus YKL160W, strain elf1, hits give low values 1.01 | S. cerevisiae deletion strains, locus YKL190W, strain CNB1, hits give low values 1.01 | S. cerevisiae deletion strains, locus YKR001C, strain vps1, hits give low values 0.989 | S. cerevisiae deletion strains, locus YKR026C, strain gcn3, hits give low values 1.01 | S. cerevisiae deletion strains, locus YKR091W, strain srl3, hits give low values 0.998 | S. cerevisiae deletion strains, locus YLL001W, strain dnm1, hits give low values 0.983 | S. cerevisiae deletion strains, locus YLL026W, hits give low values 0.996 | S. cerevisiae deletion strains, locus YLL041C, strain sdh2, hits give low values 1.02 | S. cerevisiae deletion strains, locus YLR027C, strain aat2, hits give low values 1.01 | S. cerevisiae deletion strains, locus YLR039C, strain RIC1, hits give low values 1.01 | S. cerevisiae deletion strains, locus YLR058C, strain SHM2, hits give low values 1.01 | S. cerevisiae deletion strains, locus YLR102C, strain apc9, hits give low values 0.984 | S. cerevisiae deletion strains, locus YLR113W, strain HOG1, hits give low values 1.03 | S. cerevisiae deletion strains, locus YLR221C, strain rsa3, hits give low values 1.02 | S. cerevisiae deletion strains, locus YLR258W, strain gsy2, hits give low values 0.996 | S. cerevisiae deletion strains, locus YLR262C, strain YPT6 (second series), hits give low values 1.01 | S. cerevisiae deletion strains, locus YLR262C, strain YPT6, hits give low values 0.963 | S. cerevisiae deletion strains, locus YLR268W, strain sec22, hits give low values 0.966 | S. cerevisiae deletion strains, locus YLR320W, strain mms22, hits give low values 1.01 | S. cerevisiae deletion strains, locus YLR330W, strain CHS5, hits give low values 0.989 | S. cerevisiae deletion strains, locus YLR342W, strain FKS1 (second series), hits give low values 1.01 | S. cerevisiae deletion strains, locus YLR342W, strain FKS1, hits give low values 1.01 | S. cerevisiae deletion strains, locus YLR357W, strain rsc2, hits give low values 0.975 | S. cerevisiae deletion strains, locus YLR370C, strain arc18, hits give low values 1 | S. cerevisiae deletion strains, locus YLR371W, strain rom2, hits give low values 0.98 | S. cerevisiae deletion strains, locus YLR384C, strain iki3, hits give low values 1 | S. cerevisiae deletion strains, locus YLR418C, strain cdc73, hits give low values 1.02 | S. cerevisiae deletion strains, locus YML016C, strain PPZ1, hits give low values 1.01 | S. cerevisiae deletion strains, locus YML032C, strain rad52, hits give low values 0.99 | S. cerevisiae deletion strains, locus YML120C, strain ndi1, hits give low values 1.03 | S. cerevisiae deletion strains, locus YML124C, strain tub3, hits give low values 0.998 | S. cerevisiae deletion strains, locus YMR058W, strain fet3, hits give low values 1.02 | S. cerevisiae deletion strains, locus YMR078C, strain ctf18, hits give low values 0.993 | S. cerevisiae deletion strains, locus YMR125W, strain sto1, hits give low values 0.997 | S. cerevisiae deletion strains, locus YMR129W, hits give low values 0.999 | S. cerevisiae deletion strains, locus YMR205C, strain PFK2, hits give low values 0.996 | S. cerevisiae deletion strains, locus YMR223W, strain ubp8, hits give low values 0.987 | S. cerevisiae deletion strains, locus YMR231W, strain pep5, hits give low values 0.999 | S. cerevisiae deletion strains, locus YMR307W, strain GAS1, hits give low values 1.08 | S. cerevisiae deletion strains, locus YNL067W, strain RPL9B, hits give low values 1.01 | S. cerevisiae deletion strains, locus YNL071W, strain lat1, hits give low values 1.01 | S. cerevisiae deletion strains, locus YNL128W, strain TEP1, hits give low values 1.02 | S. cerevisiae deletion strains, locus YNL175C, strain NOP13, hits give low values 1 | S. cerevisiae deletion strains, locus YNL183C, strain NPR1, hits give low values 0.912 | S. cerevisiae deletion strains, locus YNL197C, strain WHI3, hits give low values 0.968 | S. cerevisiae deletion strains, locus YNL209W, strain ssb2, hits give low values 1.01 | S. cerevisiae deletion strains, locus YNL224C, strain SQS1, hits give low values 1 | S. cerevisiae deletion strains, locus YNL233W, strain BNI4, hits give low values 1.03 | S. cerevisiae deletion strains, locus YNL248C, strain rpa49, hits give low values 0.992 | S. cerevisiae deletion strains, locus YNL250W, strain rad50, hits give low values 1.01 | S. cerevisiae deletion strains, locus YNL271C, strain bni1, hits give low values 0.981 | S. cerevisiae deletion strains, locus YNL298W, strain CLA4, hits give low values 0.988 | S. cerevisiae deletion strains, locus YNL307C, strain MCK1, hits give low values 0.993 | S. cerevisiae deletion strains, locus YNL322C, strain KRE1 (second series), hits give low values 1.01 | S. cerevisiae deletion strains, locus YNR049C, strain mso1, hits give low values 1.01 | S. cerevisiae deletion strains, locus YNR052C, strain pop2, hits give low values 0.966 | S. cerevisiae deletion strains, locus YOL006C, strain TOP1, hits give low values 1.13 | S. cerevisiae deletion strains, locus YOL012C, strain htz1 0.815 | S. cerevisiae deletion strains, locus YOL147C, strain pex11, hits give low values 0.999 | S. cerevisiae deletion strains, locus YOR001W, strain rrp6, hits give low values 1.03 | S. cerevisiae deletion strains, locus YOR061W, strain CKA2, hits give low values 1.01 | S. cerevisiae deletion strains, locus YOR069W, strain VPS5, hits give low values 1 | S. cerevisiae deletion strains, locus YOR070C, strain gyp1, hits give low values 1.01 | S. cerevisiae deletion strains, locus YOR080W, strain dia2, hits give low values 0.996 | S. cerevisiae deletion strains, locus YOR083W, strain WHI5 (second series), hits give low values 0.986 | S. cerevisiae deletion strains, locus YOR083W, strain WHI5, hits give low values 1.01 | S. cerevisiae deletion strains, locus YOR106W, strain vam3, hits give low values 1 | S. cerevisiae deletion strains, locus YOR136W, strain idh2, hits give low values 0.997 | S. cerevisiae deletion strains, locus YOR144C, strain elg1, hits give low values 0.999 | S. cerevisiae deletion strains, locus YOR184W, strain ser1, hits give low values 0.988 | S. cerevisiae deletion strains, locus YOR231W, strain MKK1, hits give low values 0.977 | S. cerevisiae deletion strains, locus YOR265W, strain rbl2, hits give low values 1 | S. cerevisiae deletion strains, locus YOR270C, strain vph1, hits give low values 1.02 | S. cerevisiae deletion strains, locus YOR290C, strain snf2, hits give low values 0.974 | S. cerevisiae deletion strains, locus YOR316C, strain cot1, hits give low values 0.977 | S. cerevisiae deletion strains, locus YPL051W, strain arl3, hits give low values 1.01 | S. cerevisiae deletion strains, locus YPL055C, strain LGE1, hits give low values 1.06 | S. cerevisiae deletion strains, locus YPL078C, strain atp4, hits give low values 1.01 | S. cerevisiae deletion strains, locus YPL106C, strain sse1, hits give low values 1.01 | S. cerevisiae deletion strains, locus YPL240C, strain hsp82, hits give low values 1.01 | S. cerevisiae deletion strains, locus YPL256C, strain CLN2, hits give low values 0.962 | S. cerevisiae deletion strains, locus YPR119W, strain clb2, hits give low values 0.976 | S. cerevisiae deletion strains, locus YPR141C, strain kar3, hits give low values 0.982 | S. cerevisiae deletion strains, locus YPR163C, strain tif3, hits give low values 0.973 | S. cerevisiae deletion strains, locus YPR167C, strain met16, hits give low values 0.984 | S. cerevisiae deletion strains, strain wtn01, hits give low values 0.993 | S. cerevisiae strains, strain wild type, hits give low values 1.02
